Experimental data reported in PubChem BioAssay AID952 (NMMLSC, 2007).
Screen size: about 190,000 compounds; about 45 (0.02%) were called active. No stated cut-off is given here; in the data, active means inhibition above about 40%. A selection follows.

target: Bcl-2-like protein 2 (Homo sapiens) (UniProt Q92843); experiment: inhibitors of Bim binding to Bcl-W, primary screen, biochemical, multiplexed, bead-based flow cytometry (AID 952); settings: Bim peptide-Bcl-W binding, at 10 µM, hits give high values;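 further: 0% = bound tracer without compound and 100% = peptide blocker; higher means less fluorescent Bim peptide bound to Bcl-W beads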
Sequence (Q92843 whole entry, looked up): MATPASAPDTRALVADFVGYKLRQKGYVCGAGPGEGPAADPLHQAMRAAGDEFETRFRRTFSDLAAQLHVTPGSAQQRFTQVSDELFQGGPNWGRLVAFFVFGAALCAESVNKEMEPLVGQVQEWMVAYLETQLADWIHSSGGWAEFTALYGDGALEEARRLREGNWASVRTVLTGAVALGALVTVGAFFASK

inhibition, inactive:
CCOC(=O)NC(=O)/C(C#N)=C\c1ccccc1 -2%, Cc1cc(C)cc(NC(=O)N2CCCCCCC2)c1 0%, Cc1[nH]c2ccccc2c1C(=O)COC(=O)c1c(-c2ccccc2)noc1C -1%, COc1cc(SC#N)ccc1N=Cc1c(C)[nH]n(-c2ccc(C)cc2)c1=O 6%, O=C(NCc1ccccc1)C1CCCN(c2nc3ccsc3c(=O)s2)C1 (stereo not given) -4%, CCN(CC)CC(=O)Nc1sc2c(c1C(=O)c1ccccc1C)CCC2 0%, O=C(Nc1nnc(-c2ccco2)o1)c1ccc(S(=O)(=O)N2CCOCC2)cc1 0%, Cc1nc(N2CCOCC2)sc1C(=O)NN 0%, CC1CCN(C(=S)c2cccc([N+](=O)[O-])c2)CC1 0%, N/C(=N\OC(=O)CCCC(=O)O)c1ncc(C(F)(F)F)cc1Cl -1%, Cc1ccc(SC(C)C(=O)NCc2ccc(F)cc2)cc1 (stereo not given) 0%, Cc1ccc(Nc2cc(C)nc3c(C)ccc([N+](=O)[O-])c23)cc1 0%, N#Cc1c(NC(=O)c2ccc(N3CCOCC3)c([N+](=O)[O-])c2)sc2c1CCCC2 -4%, Cc1cc(C)nc(-n2nc(C)cc2NC(=O)c2ccc(F)cc2F)n1 1%, CCc1nn(CCCN2CCN(c3cccc(Cl)c3)CC2)c(=O)n1CCOc1ccccc1 -5%, C/C(=N/N1CCN(Cc2cccc3ccccc23)CC1)c1cccnc1 0%, O=C1CC(c2cccc(Cl)c2)CC(O)=C1C=Nc1ccccc1 (stereo not given) -5%, Cc1cnc(C(=O)OCC(=O)N2CCc3ccccc32)cn1 0%, CC(=O)C1(C)N(O)C(C)(C)C(c2cccs2)=[N+]1[O-] (stereo not given) 0%, O=C(OCC(=O)c1cccs1)c1ccc([N+](=O)[O-])o1 0%, O=C(CCl)N(Cc1cccc([N+](=O)[O-])c1)c1cccc(Cl)c1 1%, c1ccc2c(c1)OCCOCCOCCO2 0%, CCOc1cccc2c1OC1(CCCCC1)N1N=C(c3cccnc3)CC21 (stereo not given) -4%, CCCC(=O)Nc1ccc(C(=O)N/N=C/c2ccc[nH]2)cc1 -5%, Cc1ccc(S(=O)(=O)N(C)C)cc1NC(=O)COC(=O)c1c(C)noc1C 0%, Cc1cc(/C=N/NC(=O)c2cccnc2)c(C)n1CC(C)C 1%, CC(=O)Nc1ccc(NC(=O)CSc2nnc(COc3ccccc3C)n2CC2CCCO2)cc1 (stereo not given) -2%, Cc1cc(C)n2nc(C(=O)N3CCN(Cc4ccc5c(c4)OCO5)CC3)nc2n1 -2%, C/C(=N/Nc1ccc(Cl)cc1)c1cnnc(-c2ccccc2)n1 -1%, O=C(O)/C=C/C(=O)NNc1ccc([N+](=O)[O-])cc1 5%, CCOC(=O)c1cccc(NC(=O)CCOc2ccccc2)c1 -1%, O=C(Cn1nnc2ccccc2c1=O)NCc1ccc(Cl)cc1 -1%, CSc1nc2ccccc2c(=O)n1Cc1ccc(F)cc1 0%, COc1ccc(NC(=S)NCC2CCN(c3ccc(OC)cc3)C2)cc1 (stereo not given) 0%, CCOc1ccc(N2C(=O)/C(=C/c3ccc(C)o3)N(C)C2=S)cc1 4%, O=c1[nH]n2c(-c3ccccc3)nc(O)c2c2ccccc12 -1%, COc1ccc(C(C(=O)NC2CCCCC2)N(C(=O)CCl)c2ccccc2Cl)cc1 (stereo not given) 0%, OC(CNCc1ccc(Cl)c(Cl)c1)c1ccccc1 (stereo not given) 0%, O=C(COc1ccc(Cl)cc1[N+](=O)[O-])N1CCCCC1 3%, Cc1nccn1CC(=O)N/N=C/c1ccc(O)c(O)c1 -5%, CN(Cc1nc2ccc(F)cc2[nH]1)Cc1nc(CC2CC2)no1 -6%, Nc1nnc(SCC(=O)OCc2ccc(Cl)c(Cl)c2)s1 3%, CN(C)CCOc1cccc(Br)c1 -3%, Clc1cc(-c2ccc(/C=N/n3cnnc3)o2)ccc1Br 0%, CCC(=O)N(Cc1cc2ccccc2[nH]c1=O)c1ccc(OC)cc1 0%, CCOC(=O)c1cnc2c(c(C)nn2CC)c1Cl -1%, CN(C)/N=C/c1cn(-c2ccccc2)nc1-c1cccnc1 1%, Cc1cc(C)n(-c2ccc(C(=O)O)cc2[N+](=O)[O-])n1 0%, CCCCNC(=O)C1CCC(CNS(=O)(=O)c2ccc(NC(C)=O)cc2)CC1 (stereo not given) 1%, C=CCn1c(=NC(=O)c2cccs2)sc2cc(NC(C)=O)ccc21 0%, O=C(NNC(=S)NCc1ccccc1)c1ccc(OC(F)F)cc1 1%, CC(=O)c1cccc(-n2nnnc2SCC(=O)NNC(=O)C2CCCCC2)c1 0%, CC(=O)c1cc(C#N)c(SCC(=O)Nc2nccs2)nc1C -1%, COCCNC(=O)c1ccc(-n2c(SCc3cccnc3)nc3ccccc3c2=O)cc1 -4%, CCCCN(CC)CCNC(=O)CCNC(=O)Cn1ccc2ccccc2c1=O -2%, CCN(CC(=O)NCc1cccs1)S(=O)(=O)c1ccc(NC(C)=O)cc1 0%, CN(CCC1CCOCC1)Cc1cn[nH]c1-c1ccc(-c2ccccc2)cc1 -1%, O=C(NC(=S)N1CCN(Cc2ccccc2)CC1)c1ccccc1 -3%, CCOC(=O)c1c(NC(=O)C(C)Sc2c[nH]c3ccccc23)sc2c1CCC2 (stereo not given) -3%, COc1cc(NC(=S)NCc2ccco2)c(OC)cc1Cl -1%, O=C(c1ccc(F)cc1)c1cn(Cc2ccc(F)cc2)c2cc3c(cc2c1=O)OCCO3 -4%, COc1cc(C)c(S(=O)(=O)N2CCOCC2)c(C)c1C -3%, Cc1nnsc1C(=O)N/N=C/c1cccc(C(F)(F)F)c1 -2%, CCOC(=O)c1[nH]c2c(c1-c1ccccc1)C(=O)CC(c1ccc(Cl)cc1)C2 (stereo not given) -3%, COc1ccc(N=C2SC(C(=O)Nc3ccc(F)cc3)CC(=O)N2C)cc1 (stereo not given) 0%, CNC(=O)/C(C#N)=C/c1c(F)cccc1Cl -2%, CCn1ncc(CNC(=O)C2(C)CC2(Br)Br)c1C (stereo not given) -4%, Cc1ccc(N(C(=O)C(F)(F)F)C(C(=O)NC2CCCCC2)c2ccncc2)cc1C (stereo not given) -1%, N#Cc1cccc(Nc2c3c(nc4ccccc24)CCCC3)c1 4%, COc1ccc(Cl)cc1NC(=O)CN(C)Cc1ccc(OC)c(OC)c1 -4%, NC(=O)CC[C@@H]1NC(=O)[C@H](CO)NC(=O)c2cc([N+](=O)[O-])cc(I)c2NCC[C@@H](C(N)=O)NC1=O 0%, O=C(/C=C/c1ccc(N2CCOCC2)cc1)c1ccccc1 -4%, CCCC(C)C(=O)OCC(=O)Nc1c(Br)cc(C)cc1Br (stereo not given) 0%, O=S(=O)(c1ccc(F)cc1)N1CCN(C(=S)NC2CCCC2)CC1 0%, COc1cc2c(cc1NC(=O)COC(=O)/C=C/c1ccccc1)oc1ccccc12 -7%, Cc1ccc(N(C(=O)c2sc(C)nc2C)C(C(=O)NC(C)(C)C)c2ccncc2)cc1 (stereo not given) -1%, COc1ccc(C(=O)CSc2nnc(NC(=O)C3CC(=O)N(c4cccc(OC)c4)C3)s2)cc1 (stereo not given) -2%, O=C(Nn1c(-c2ccc(Cl)cc2)nc2ccccc2c1=O)c1cccnc1Cl 10%, Cc1cc(OCCCN2CCN(Cc3ccccc3)CC2)ccc1[N+](=O)[O-] 0%, COc1ccc(Nc2ncc(F)c(N3CCOCC3)n2)cc1 -1%, CCCCCOc1ccc(/C=C/C(=O)NCCc2nc3ccccc3[nH]2)cc1OC -7%, CCCC/C(C)=N/NC(=O)NC1CCCCC1 -3%, COc1ccnc(Oc2ccccc2)c1-c1ncn[nH]1 -1%, N=c1n(CCc2ccccc2)c2ccccc2n1Cc1ccccc1F -6%, COc1ccccc1NC(=S)N1CCN(C(c2ccccc2)c2ccccc2)CC1 1%, O=C(c1ccncc1)N1CCN(c2ccc3ccccc3n2)CC1 0%, Cc1ccc(C(=O)Oc2coc(CSc3nnc(NC(=O)c4cccs4)s3)cc2=O)cc1C -6%, COc1ccc(NC(=O)C(=O)NCC(=O)Nc2cccc(C(F)(F)F)c2)cc1 1%, CCN(CC)C(=O)CS(=O)CC(=O)Nc1cc(OCCOC)c(Cl)cc1Cl (stereo not given) -1%, Brc1cc(/C=N/n2cnnc2)oc1Br -2%, CCc1ccc(CN(C)C(=O)CCc2nnc(-c3ccc(-c4ccccc4)cc3)o2)nc1 1%, CC(C)N(Cc1ccccc1)C(=O)COC(=O)c1cnccn1 -1%, COCC(C)n1c(C)cc(C(=O)CSc2cc(C)c3ccccc3n2)c1C (stereo not given) -6%, O=C(c1cccs1)n1nc(NCc2ccccc2)nc1NCc1ccccc1 0%, Cc1ccc(NCc2n[nH]c(=S)n2-c2ccccc2)cc1Cl 0%, Cc1cc2nc(C(F)(F)F)cc(-c3cccs3)n2n1 0%, O=C1Oc2ccccc2C(=O)/C1=C/c1ccccc1O 0%, Cc1ccc(/C=C/C(=O)Nc2cc(S(=O)(=O)N3CCCCCC3)ccc2OCC(F)(F)F)o1 -2%, Cc1ccc(C2CC(c3cccc(NS(C)(=O)=O)c3)=NN2S(C)(=O)=O)cc1 (stereo not given) -1%, COCCn1c(=O)[nH]c(=O)c2cc(C(=O)c3cc(OC)ccc3O)cnc21 -3%
